Compound activity as filed in PubChem BioAssay.
Sampled rows, rich in hits. Any-hit rate of the full collection: about 3.4%.
MITF primary = human MITF inhibition, primary screen; hit rate 0.91% among 650,000; O75030; AlphaScreen MITF homodimerization, bead proximity signal; inhibition, % at 2.6 µM; in the data active means inhibition above about 50%;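 further: 0% = vehicle wells with protein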
GPR151 activ = activators of human GPR151; Q8TDV0; PathHunter beta-arrestin GPR151 cells, luminescence; activation, % at 11.2 µM; hit rate 1% among 650,000; AID 1508602; in the data active means activation above about 4.9%;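 further: 0% = median of compound wells and 100% = cells with positive control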
FBW7 act = human FBW7 E3 ligase activation, primary screen | AID 1259310 | Q969H0 | AlphaScreen FBW7–phospho-cyclin E peptide binding, activator screen | hit rate 0.13% among 650,000 | normalized activity (activation), % at 26.1 µM; in the data active means normalized activity above about 1.9%;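 further: purified mutant Fbw7 with reduced substrate affinity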
Target sequence (Q969H0 whole entry, looked up): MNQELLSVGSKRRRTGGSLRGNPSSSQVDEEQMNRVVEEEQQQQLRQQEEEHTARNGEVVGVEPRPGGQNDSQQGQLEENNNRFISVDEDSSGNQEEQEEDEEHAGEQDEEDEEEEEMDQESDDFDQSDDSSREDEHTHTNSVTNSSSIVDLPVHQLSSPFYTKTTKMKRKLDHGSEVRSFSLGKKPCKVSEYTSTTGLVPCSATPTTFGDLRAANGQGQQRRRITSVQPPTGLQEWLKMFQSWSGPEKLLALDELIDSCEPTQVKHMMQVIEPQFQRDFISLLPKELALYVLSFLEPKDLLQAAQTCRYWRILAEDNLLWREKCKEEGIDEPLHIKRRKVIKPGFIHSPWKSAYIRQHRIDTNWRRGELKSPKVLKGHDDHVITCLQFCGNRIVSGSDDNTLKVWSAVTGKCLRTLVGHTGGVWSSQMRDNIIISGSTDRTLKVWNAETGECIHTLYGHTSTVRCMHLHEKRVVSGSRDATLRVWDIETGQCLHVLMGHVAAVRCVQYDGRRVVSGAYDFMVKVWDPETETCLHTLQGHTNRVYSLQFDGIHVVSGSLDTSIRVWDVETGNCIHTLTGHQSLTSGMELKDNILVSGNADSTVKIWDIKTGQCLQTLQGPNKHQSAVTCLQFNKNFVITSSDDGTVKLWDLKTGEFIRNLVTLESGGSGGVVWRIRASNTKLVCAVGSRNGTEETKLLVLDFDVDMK
TEAD-YAP inh = TEAD-YAP interaction inhibition | AID 1259422 | inhibition, % at 9.12 µM | HEK-TIYL cells, TEAD-Gal4/YAP UAS-luciferase luminescence | hit rate 1.4% among 640,000; in the data active means inhibition above about 32%;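 further: 0% = median of test compound wells and 100% = reference inhibitor wells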
Numbers without * were called inactive.

SMILES	MITF primary	GPR151 activ	FBW7 act	TEAD-YAP inh
CCOC(=O)c1ccc(NC(=S)N2CCN(C(=O)OCC)CC2)cc1	6	0	0	-7
CNC(=O)c1ccncc1Nc1cc(Nc2ccc3c(c2)CC(=O)N3)ncc1C(F)(F)F	2	3	0	-7
CCC(=O)N1CCCc2ccc(NC(=O)NCc3cccc4ccccc34)cc21	8	1	14*	-7
CCCN1CCC(NC(=S)Nc2ccc([N+](=O)[O-])cc2OC)CC1	-2	1	0	17
CCOC(=O)c1ccc(N=C2NC(=O)CS2)c(I)c1	-12	0	1	-4
CCOc1ccc(C2=C3C(=O)C(=O)N(c4ccccc4)C3(C(=O)OC)Nc3ccccc3N2)cc1 (stereo unspecified)	4	1	0	-12
CCOC(=O)N1CCc2c(sc(N)c2C(=O)Nc2ccccc2OCC)C1	-7	-2	0	32*
O=C(NCc1cccc(C(F)(F)F)c1)C1CCN(c2ccc(Nc3ccc(-n4ccnc4)cc3)nn2)CC1	11	-3	0	35*
Cc1cccnc1CCNC(=O)c1cc(COc2ccc3ncccc3c2)on1	18	1	0	26
CCCCOc1ccc(/C=C2\C(=O)ON=C2c2ccc(Cl)cc2)cc1	24	-1	0	9
CCOC(=O)c1c(C)c(C(=O)Nc2ccc(OC)cc2OC)c(C)n1CC	-6	-1	0	46*
c1cncc(CNc2nc(NC3CC3)c3ncn(-c4ccsc4)c3n2)c1	7	0	0	40*
COC(=O)c1ccc(C)c(NS(=O)(=O)c2ccc(SC)cc2)c1	15	0	1	47*
CCOc1cc([N+](=O)[O-])cc(/C=N/NC(=O)COc2cccc(C)c2C)c1O	66*	0	0	-3
FC(F)(F)c1cccc(N=c2oc3ccc4ccccc4c3cc2-c2nc3ccccc3[nH]2)c1	13	1	0	-2
Cc1cc(NC(=O)c2cccs2)ncc1NC(=O)C1CC1	-15	-6	0	-1
O=c1c2ccccc2nc(SCc2cccnc2)n1Cc1ccco1	11	1	0	5
C=CCNC(=O)CCc1nc(-c2ccc(C(C)(C)C)cc2)no1	5	-1	0	35*
CCC(C)Nc1nc(-c2c[nH]c3ccccc23)cs1 (stereo unspecified)	-9	0	3.9*	-3
N#Cc1c(NC(=O)c2cc([N+](=O)[O-])ccc2Cl)sc2c1CCCC2	9	2	0	49*
CC(C)SC1=NSC2=NC(=O)/C(=C\c3ccc([N+](=O)[O-])o3)C(=N)N21	72*	0	0	-3
Cc1cc(C)cc(N(CC(=O)N2CCCCC2)S(=O)(=O)c2ccccc2)c1	8	0	0	-13
O=C1CCCC2=C1C(c1cccc(Br)c1)Nc1ccc(C(=O)c3ccccc3)cc1N2 (stereo unspecified)	7	1	0	68*
O=C(O)CNc1cc(N2CCCCC2)c2noc3c2c1C(=O)c1ccccc1-3	49	0	-1	59*
CCOc1cc(/C=C2\SC(N)=NC2=O)ccc1OCC(=O)NCc1ccccc1	0	3	0	32*
SMILES	MITF primary	GPR151 activ	FBW7 act	TEAD-YAP inh
CC(=O)c1cccc(NS(=O)(=O)c2ccc(NC(=O)c3ccccc3Cl)cc2)c1	4	0	0	39*
NCC(=O)N1CCC(C(=O)Nc2nc3ccc(-c4ccncc4)cc3s2)CC1	8	0	-1	38*
c1ccc(CNc2nc(Nc3ccc4ncccc4c3)nc3c2ncn3-c2ccccc2)cc1	-4	2	0	-4
COc1ccc(-c2nc(-c3ccccc3)no2)cc1	1	-8	0	53*
Cc1ccc(NC(=O)Cc2nn(C)c(=O)c3ccccc23)cc1F	3	1	0	20
O=C(C(=O)N1CCN(Cc2ccc3c(c2)OCO3)CC1)N1CCN(Cc2ccc3c(c2)OCO3)CC1	-11	-2	1	2
COc1ccc(C(=O)OCc2ccccc2)cc1I	-11	3	0	6
O=C(O)c1n[nH]c2c1CCCC2	5	-1	0	-8
N#CC(C#N)=Cc1cn(CC(=O)NCc2ccco2)c2ccccc12	9	3	0	-1
Cc1cnc(Nc2ccc3ncccc3c2)nc1NCc1cccc(C(F)(F)F)c1	7	5	0	53*
COC(=O)C1=C(C)NC2=C(C(=O)CC(c3cccs3)C2)C1c1ccsc1 (stereo unspecified)	9	-1	1	33*
O=C(O)c1ccc(Nc2nc(-c3ccc(Cl)cc3Cl)nc3ccccc23)cc1	-9	-1	0	-30
O=C(Nc1ccc(O)cc1C(=O)O)c1cccc([N+](=O)[O-])c1	53*	-6	-1	0
NC(=O)c1c(Cl)nc(Cl)c([N+](=O)[O-])c1Cl	5	-1	0	98*
CN(C)/C=C/C=C/C=C1\CCC/C(=C\C=C\N(C)C)C1=O	78*	-1	0	8
CNC(=O)c1ccccc1Nc1cc(NC(=O)Cc2cccc(F)c2)ncc1C(F)(F)F	-5	-2	1	72*
CC(=O)c1cccc(-c2nc(NCCN3CCOCC3)c3ncn(-c4ccsc4)c3n2)c1	10	3	0	59*
COc1ccc(C(=O)c2sc3nc(C)ccc3c2N)cc1OC	-13	0	0	33*
COC(=O)c1ccc(C2/C(=C(/O)c3ccc(C)cc3)C(=O)C(=O)N2CC(C)O)cc1 (stereo unspecified)	11	0	0	6
Cc1ccccc1OCCCC(=O)Nc1nnc(C(C)C)s1	-14	2	0	6
Cn1cc(-c2ccc3cnc(Nc4ccc(N5CCOCC5)nc4)nc3c2Cl)cn1	-7	0	0	51*
COc1ccc(C2C(=O)c3ccccc3C2=O)cc1	7	-1	0	-4
COc1ccc(CC(=O)Nc2ccc3c(c2)OCCO3)cc1OC	11	0	0	1
CCCC(=O)N1CCCC(c2nc(-c3cccc(OC)c3)no2)C1 (stereo unspecified)	0	-1	0	-8
COc1ccc(OC)c(C2SCCN2S(=O)(=O)c2ccc(NC(C)=O)cc2)c1 (stereo unspecified)	16	1	0	6
SMILES	MITF primary	GPR151 activ	FBW7 act	TEAD-YAP inh
CCCCCNc1nc(-c2ccco2)c2c(c1C#N)CCCC2	-5	1	0	-2
CC1=C(C(=O)OC(C)C)C(c2cccs2)C2=C(CC(c3cccs3)CC2=O)N1 (stereo unspecified)	-6	0	0	37*
CCN(Cc1ccccc1)S(=O)(=O)c1ccc(F)c(C(=O)Nc2ccc(Cl)cc2)c1	5	0	0	-11
Cc1nc(NCc2ccc3c(c2)OCO3)c2c(C)c(C)sc2n1	6	2	0	39*
CC1Oc2nc3ccccc3cc2CN(Cc2ccc(F)cc2)C1=O (stereo unspecified)	-1	-1	0	32*
COc1ccc(NC(=O)CSc2ncn[nH]2)cc1	-28	-3	0	2
COc1ccccc1NC(=O)C1=C(C)NC2=C(C(=O)CC(C)(C)C2)C1c1cccc(O)c1 (stereo unspecified)	11	-1	2.4*	1
CCOC(=O)C1(Cc2ccccc2C)CCCN(C(=O)Cc2c(C)noc2C)C1 (stereo unspecified)	-3	-1	0	-15
Oc1c(Cl)cc(CN2CCOCC2)c2cccnc12	100*	0	-1	86*
